According to ChEMBL document CHEMBL4513149, “CO-ADD screening of MMV (CH) - MMV compounds” (2021):
Measured potencies and affinities stand elsewhere.

Key:
Staphylococcus aureus = conditions: Concentration 20 uM; ASSAY_TEST Inhibition of Bacterial Growth; detection method Absorption (OD600); MEDIA CAMHB; plate type 384well; NBS; CORNING #3640; time 18 hr
Escherichia coli = conditions: Concentration 20 uM; ASSAY_TEST Inhibition of Bacterial Growth; detection method Absorption (OD600); MEDIA CAMHB; plate type 384well; NBS; CORNING #3640; time 18 hr

SMILES	Inhibition (Staphylococcus aureus)	Inhibition (Escherichia coli)
CCc1cc(=O)n(C)c(SC(C)C(=O)Nc2ccc(F)cc2)n1 (stereo unspecified)	4.54%	4.12%
CC1CCCCN1C(=O)NCCc1coc(-c2ccc(F)cc2)n1 (stereo unspecified)	23.75%	7.62%
CC(C)(C)OC(=O)N1CCC(Cn2nc(-c3cnc4ccccc4c3)c3c(N)ncnc32)CC1	18.54%	10.38%
C[C@]1(O)C[C@@H](c2nc(-c3ccc4ccc(-c5ccccc5)nc4c3)c3c(N)nccn32)C1 [LINSITINIB]	13.39%	6.95%
N#Cc1nc(-c2ccccc2)oc1S(=O)(=O)c1ccc(Cl)cc1	8.62%	6.48%
Cn1ncc2c(N3CCOCC3)nc(NCCc3c[nH]c4ccccc34)nc21 [TDR79432]	12.92%	-1.67%
Cc1cc(C)n(-c2ccc(NC(=O)C3CCN(Cc4cnc(C)s4)CC3)cc2)n1	16.08%	3.68%
Nc1ncnc2c1ncn2C[C@@H](O)[C@@H](O)C(=O)O [ERITADENINE]	13.9%	8.78%
Cc1ccc2[nH]c(C3CCCNC3)c(-c3ccncc3)c2c1.Cl.Cl (stereo unspecified)	42.59%	2.54%
CCC(Sc1nc2ccccc2o1)C(=O)Nc1nnc(C)s1 (stereo unspecified)	-13.91%	-8.34%
CC(C)C(Oc1cccc2ccccc12)C(=O)O (stereo unspecified)	10.48%	-2.25%
Clc1ccc(-n2cc(COc3ccnc4ccccc34)nn2)cc1	21.12%	8.78%
CCC(=O)Nc1ccccc1C(=O)Nc1ccccn1	18.51%	10.48%
